# Assay results reported in PubChem BioAssay (Tox21).
# Results filed as inconclusive are left out. Entries that show only a call come without a potency. Active and inactive are the calls of the source. Unless noted, calls follow the shape of the full dose curve.
# Legend:
# [1] = molecular target: Gonadotropin-releasing hormone receptor (Homo sapiens) (UniProt P30968); assay: Human gonadotropin-releasing hormone receptor (GnRHR) small molecule agonists, calcium flux assay in GnRHR-HEK293 cells (AID 1920063); also: nearly all actives have a fitted effect of over 35% in size
# Method in brief: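 We seeded human GnRHR-expressing HEK293 cells for 18 hours, loaded them with calcium dye for an hour at 37 C, added test compounds, and recorded fluorescence intensity kinetically for three minutes.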
# [2] = molecular target: KiSS-1 receptor (Homo sapiens) (UniProt Q969F8); assay: Human kisspeptin (KISS1R) small molecule agonists, calcium flux assay in KISS1R-HEK293 cells (AID 1920064; active = well fitted activation curve with a large enough effect in the repeat runs)
# Method in brief: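 Kinetic calcium assay, 1 s sampling over 3 min at Ex/Em 480/540, in HEK293 cells engineered with human KISS1R; compounds delivered in DMSO after 1 h dye loading.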
# [3] = G protein-coupled receptor (GPCR) small molecule agonists, calcium flux assay: HEK293 wild type cell line counter screen (AID 1920065)
# Method in brief: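 Calcium-sensitive dye, loaded 1 h at 37 C into cells cultured 18 h, reports compound-evoked calcium release as fluorescence (Ex/Em 480/540), measured over 3 min. Agonist mode; 15-point titrations, triplicate.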
# [4] = p53 small molecule agonists, cell-based qHTS assay with human liver microsomes (AID 1963577)
# Method in brief: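 Fluorescence of the beta-lactamase reporter in p53RE-bla cells, detected with LiveBLAzer substrate (2 h, room temperature, dark), served as the read-out after 16 h compound exposure at 37 C with human liver microsomes and NADPH, each 0.5 mg/mL final.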
# [5] = p53 small molecule agonists, cell-based qHTS assay with rat liver microsomes (AID 1963578)
# Method in brief: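 Cells carrying a p53 response element–beta-lactamase reporter were plated and rested 5 h, then dosed with compound in DMSO plus rat liver microsomes and NADPH, each at 0.5 mg/mL final. After 16 h at 37 C, LiveBLAzer substrate was added for 2 h.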
# [6] = p53 small molecule agonists, cell-based qHTS assay with human liver microsomes: qHTS cell viability counter screen (AID 1963579); also: nearly all actives have a fitted effect of over 45% in size; also: potency is read from the fitted curve at half-maximal effect
# Method in brief: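 Cytotoxicity counter screen: p53RE-bla, 4,000 cells/well; 5 h settle, 37 C/5% CO2; cpd + HLM 0.5 mg/mL + NADPH 0.5 mg/mL (final); 16 h, 37 C; CellTiter-Glo, 30 min RT, luminescence.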
# [7] = p53 small molecule agonists, cell-based qHTS assay with rat liver microsomes: qHTS cell viability counter screen (AID 1963580); also: nearly all actives have a fitted effect of over 45% in size
# Method in brief: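 In HCT-116 cells carrying a p53 response element-bla reporter, compounds were metabolically activated in situ by rat liver microsomes with NADPH over 16 h. Cell ATP content then served as the cytotoxicity measure.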
# [8] = p53 small molecule agonists, cell-based qHTS assay: qHTS cell viability counter screen (AID 1963581); also: nearly all actives have a fitted effect of over 45% in size
# Method in brief: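 Following 5 h attachment, HCT-116 p53RE-bla cells took up compound for 16 h at 37 C; the reporter was read with B/G FRET substrate (2 h RT), and viability then via CellTiter-Glo ATP luminescence.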
# [9] = p53 small molecule agonists, cell-based qHTS assay (AID 1963582; active = well fitted activation curve with a large enough effect in the signal ratio in the repeat runs, not every such curve was filed as active; the % refers to the signal ratio; also: potency is read from the fitted curve at half-maximal effect)
# Method in brief: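 In this cell-based concentration-response screen, a p53 response element drives beta-lactamase; cells received DMSO-borne compounds after 5 h culture and were incubated a further 16 h before FRET substrate development.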
# [10] = molecular target: 5-hydroxytryptamine receptor 2A (Homo sapiens) (UniProt P28223); assay: 5-hydroxytryptamine receptor 2A (HTR2A) small molecule antagonists, cell-based qHTS assay (AID 1963586); also: nearly all actives have a fitted effect of over 45% in size; also: potency is read from the fitted curve at half-maximal effect
# Method in brief: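 Antagonist-mode intracellular calcium assay: DOI (4 nM) added after 5 min compound pre-incubation at room temperature to dye-loaded HTR2A-CHO cells. Fluorescence followed for 3 min, sampled every second.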
# [11] = molecular target: 5-hydroxytryptamine receptor 2A (Homo sapiens) (UniProt P28223); assay: 5-hydroxytryptamine receptor 2A (HTR2A) small molecule agonists, cell-based qHTS assay (AID 1963587); also: nearly all actives have a fitted effect of over 30% in size; also: potency is read from the fitted curve at half-maximal effect
# Method in brief: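 HTR2A-CHO cells, plated 18 h at 37 C/5% CO2, dye-loaded 1 h at 37 C; compounds in DMSO added by pin tool (agonist mode). Intracellular calcium flux read as kinetic fluorescence on FDSS over 2 min at 1 s intervals.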
# [12] = molecular target: Muscarinic acetylcholine receptor M1 (Homo sapiens) (UniProt P11229); assay: Cholinergic receptor muscarinic 1 (CHRM1) small molecule antagonists, cell-based qHTS assay (AID 1963588); also: nearly all actives have a fitted effect of over 40% in size
# Method in brief: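 CHRM1-CHO calcium-flux assay, antagonist mode. Cells were seeded 18 h, dye-loaded 1 h at 37 C and given compound for 5 min at RT, then acetylcholine was added at 50nM. FDSS fluorescence was read 3 min; 15 concentrations, three runs.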
# [13] = molecular target: Muscarinic acetylcholine receptor M1 (Homo sapiens) (UniProt P11229); assay: Cholinergic receptor muscarinic 1 (CHRM1) small molecule agonists, cell-based qHTS assay (AID 1963589); also: nearly all actives have a fitted effect of over 35% in size
# Method in brief: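 Measures agonist-induced intracellular calcium rise. Stable human CHRM1 CHO line, 1 h dye load at 37 C, compounds from DMSO, kinetic fluorescence read.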
# [14] = cAMP Responsive Elements (CRE) small molecule agonists, cell-based qHTS assay (AID 1963590)
# Method in brief: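 A CRE-responsive beta-lactamase reporter in HEK 293T cells was used. Treatment ran 3 h at 37 C; detection used LiveBLAzer B/G FRET substrate for 2 h at room temperature.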
# [15] = cAMP Responsive Elements (CRE) small molecule antagonists, cell-based qHTS assay (AID 1963591; active = well fitted inhibition curve with a large enough effect in the signal ratio in the repeat runs, not every such curve was filed as active; the % refers to the signal ratio)
# Method in brief: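 HEK293T cells carrying a CRE-driven beta-lactamase reporter receive compound and NKH477 (0.25 uM final) for 3 h. Fluorescence from LiveBLAzer B/G FRET substrate is read after 2 h at room temperature.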
# [16] = molecular target: Beta-2 adrenergic receptor (Homo sapiens) (UniProt P07550); assay: Adrenergic beta2 receptor (ADRB2) small molecule antagonists, cell-based qHTS assay (AID 1963592); also: series mostly up to about 92 µM; nearly all actives have a fitted effect of over 50% in size
# Method in brief: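 Cells (CHO, stable ADRB2 overexpression) incubated 18-20hr at 37C; compounds added from DMSO; agonist mix (1nM isoproterenol, 100uM IBMX, 25uM Ro-20-1724) added; 0.5hr RT; d2-cAMP and anti-cAMP-cryptate added; 1hr RT; 665/615 nm read.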
# [17] = molecular target: Beta-2 adrenergic receptor (Homo sapiens) (UniProt P07550); assay: Adrenergic beta2 receptor (ADRB2) small molecule agonists, cell-based qHTS assay (AID 1963593);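 also: CHO cells stably overexpressing human ADRB2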
# Method in brief: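 CHO cells stably over-expressing ADRB2 were plated overnight at 37C, then dosed with compounds plus a stimulation mix containing 100uM IBMX and 25uM Ro-20-1724 for 0.5hr at room temperature. cAMP was measured by HTRF competition, 1hr.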
# [18] = molecular target: D(2) dopamine receptor (Homo sapiens) (UniProt P14416); assay: Dopamine D2 receptor (DRD2) small molecule antagonists, cell-based qHTS assay (AID 1963595; active = well fitted inhibition curve with a large enough effect in the signal ratio in the repeat runs, with a control signal flat; the % refers to the signal ratio; also: potency is read from the fitted curve at half-maximal effect)
# Method in brief: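 Stable D2 receptor HEK293 line, 24 h after seeding. Compound preincubated 10 min, then quinpirole (12 nM) with forskolin analogue NKH477 (200 nM), 30 min, room temperature. Detection by time-resolved FRET of cAMP.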
# [19] = molecular target: D(2) dopamine receptor (Homo sapiens) (UniProt P14416); assay: Dopamine D2 receptor (DRD2) small molecule agonists, cell-based qHTS assay (AID 1963594); also: nearly all actives have a fitted effect of over 35% in size
# Method in brief: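 HEK293 cells stably expressing DRD2 were cultured 24 h at 37 C, then given Ro20-1724 (0.1 mM final) and compounds for 10 min at room temperature. NKH477 (200nM) was then added for 30 min. cAMP was read by HTRF.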
# Gonadotropin-releasing hormone receptor (Homo sapiens), sequence (P30968 whole entry, looked up): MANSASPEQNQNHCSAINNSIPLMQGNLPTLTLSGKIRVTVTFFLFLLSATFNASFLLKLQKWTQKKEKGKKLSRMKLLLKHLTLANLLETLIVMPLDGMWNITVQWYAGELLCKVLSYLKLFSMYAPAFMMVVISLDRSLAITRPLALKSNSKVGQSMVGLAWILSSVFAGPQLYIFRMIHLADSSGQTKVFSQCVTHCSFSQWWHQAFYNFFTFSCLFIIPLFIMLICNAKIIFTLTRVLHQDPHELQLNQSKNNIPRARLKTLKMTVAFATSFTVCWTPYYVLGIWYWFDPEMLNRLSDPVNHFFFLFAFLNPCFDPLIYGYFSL
# KiSS-1 receptor (Homo sapiens), sequence (Q969F8 whole entry, looked up): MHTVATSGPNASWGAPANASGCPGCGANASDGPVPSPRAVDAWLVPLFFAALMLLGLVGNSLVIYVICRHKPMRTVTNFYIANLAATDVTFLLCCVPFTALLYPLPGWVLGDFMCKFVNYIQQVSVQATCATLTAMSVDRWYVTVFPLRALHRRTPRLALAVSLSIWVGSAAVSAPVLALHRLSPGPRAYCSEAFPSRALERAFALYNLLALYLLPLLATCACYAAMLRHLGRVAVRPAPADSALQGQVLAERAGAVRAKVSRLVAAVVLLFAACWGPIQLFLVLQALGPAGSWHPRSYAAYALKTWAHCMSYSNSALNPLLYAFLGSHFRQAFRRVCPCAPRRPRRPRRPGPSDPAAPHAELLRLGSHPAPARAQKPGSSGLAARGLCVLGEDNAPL
# Beta-2 adrenergic receptor (Homo sapiens), sequence (P07550 whole entry, looked up): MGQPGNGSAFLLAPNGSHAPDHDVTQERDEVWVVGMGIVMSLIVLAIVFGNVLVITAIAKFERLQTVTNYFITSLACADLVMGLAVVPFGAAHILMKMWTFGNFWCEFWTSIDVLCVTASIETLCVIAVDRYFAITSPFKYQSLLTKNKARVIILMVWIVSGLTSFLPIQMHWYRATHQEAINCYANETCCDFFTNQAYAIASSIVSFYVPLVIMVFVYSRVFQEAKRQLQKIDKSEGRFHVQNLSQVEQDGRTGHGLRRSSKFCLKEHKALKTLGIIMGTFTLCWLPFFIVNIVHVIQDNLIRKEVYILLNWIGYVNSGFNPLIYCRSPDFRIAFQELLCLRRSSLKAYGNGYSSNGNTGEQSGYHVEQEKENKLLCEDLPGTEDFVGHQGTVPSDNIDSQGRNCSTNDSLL
# D(2) dopamine receptor (Homo sapiens), sequence (P14416 whole entry, looked up): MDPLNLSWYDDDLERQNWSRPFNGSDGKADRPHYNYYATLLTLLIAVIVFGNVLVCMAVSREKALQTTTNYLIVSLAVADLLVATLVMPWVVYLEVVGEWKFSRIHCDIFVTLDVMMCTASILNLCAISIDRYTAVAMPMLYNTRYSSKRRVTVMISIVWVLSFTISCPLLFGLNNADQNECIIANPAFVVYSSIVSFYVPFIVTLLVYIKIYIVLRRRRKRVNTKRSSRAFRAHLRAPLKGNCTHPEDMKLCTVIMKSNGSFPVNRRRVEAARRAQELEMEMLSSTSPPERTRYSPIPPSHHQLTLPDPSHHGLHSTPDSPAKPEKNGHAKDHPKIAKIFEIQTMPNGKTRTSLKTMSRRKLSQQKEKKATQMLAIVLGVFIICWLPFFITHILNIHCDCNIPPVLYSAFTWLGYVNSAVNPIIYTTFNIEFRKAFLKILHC
# Muscarinic acetylcholine receptor M1 (Homo sapiens), sequence (P11229 whole entry, looked up): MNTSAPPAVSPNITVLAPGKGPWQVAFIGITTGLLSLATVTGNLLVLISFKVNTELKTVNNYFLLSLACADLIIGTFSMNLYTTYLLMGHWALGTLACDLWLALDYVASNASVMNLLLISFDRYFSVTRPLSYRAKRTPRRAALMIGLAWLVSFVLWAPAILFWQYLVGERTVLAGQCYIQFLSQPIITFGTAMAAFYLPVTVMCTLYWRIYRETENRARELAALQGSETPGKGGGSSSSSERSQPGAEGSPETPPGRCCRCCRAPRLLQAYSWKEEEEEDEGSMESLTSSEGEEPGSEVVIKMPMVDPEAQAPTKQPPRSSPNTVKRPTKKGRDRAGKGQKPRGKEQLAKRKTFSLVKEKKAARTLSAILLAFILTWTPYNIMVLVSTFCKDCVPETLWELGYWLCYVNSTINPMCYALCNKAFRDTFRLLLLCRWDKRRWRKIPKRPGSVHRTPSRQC
# 5-hydroxytryptamine receptor 2A (Homo sapiens), sequence (P28223 whole entry, looked up): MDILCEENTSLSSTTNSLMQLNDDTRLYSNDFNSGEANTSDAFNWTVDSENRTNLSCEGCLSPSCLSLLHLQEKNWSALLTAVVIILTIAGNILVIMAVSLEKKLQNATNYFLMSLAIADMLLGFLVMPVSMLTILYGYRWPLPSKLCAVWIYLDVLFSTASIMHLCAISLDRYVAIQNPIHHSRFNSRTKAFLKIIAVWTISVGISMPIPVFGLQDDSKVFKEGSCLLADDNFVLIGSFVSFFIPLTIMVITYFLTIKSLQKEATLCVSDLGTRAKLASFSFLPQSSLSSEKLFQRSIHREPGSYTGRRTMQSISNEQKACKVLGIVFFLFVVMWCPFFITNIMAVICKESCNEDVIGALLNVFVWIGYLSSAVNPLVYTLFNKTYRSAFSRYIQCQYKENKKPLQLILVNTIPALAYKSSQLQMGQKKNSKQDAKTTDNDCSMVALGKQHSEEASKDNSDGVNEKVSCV
SMILES,Potency [1],Potency [2],Potency [3],Potency [4],Potency [5],Potency [6],Potency [7],Potency [8],Potency [9],Potency [10],Potency [11],Potency [12],Potency [13],Potency [14],Potency [15],Potency [16],Potency [17],Potency [18],Potency [19]
c1ccc2sc(SN3CCOCC3)nc2c1,inactive,inactive,inactive,inactive,inactive,inactive,inactive,inactive,inactive,inactive,inactive,inactive,inactive,inactive,inactive,inactive,inactive,inactive,–
CC[C@]12CCCN3CCc4c(n(c5ccccc45)C(=O)C1)[C@@H]32,inactive,inactive,inactive,inactive,inactive,–,inactive,–,–,inactive,–,inactive,inactive,inactive,inactive,inactive,inactive,inactive,inactive
COc1cc(C)nc(-n2nc(C)cc2OC)n1,inactive,inactive,inactive,inactive,inactive,–,inactive,inactive,inactive,inactive,inactive,inactive,inactive,inactive,inactive,inactive,–,–,–
COC(=O)C1=C(C)NC(C)=C(C(=O)OCCCN2CCC(c3ccccc3)(c3ccccc3)CC2)C1c1cccc([N+](=O)[O-])c1 (configuration not stated),inactive,inactive,inactive,inactive,inactive,inactive,inactive,inactive,–,inactive,–,inactive,inactive,–,–,inactive,–,inactive,inactive
CCCCNC(=S)NCCCC,inactive,inactive,inactive,inactive,inactive,inactive,inactive,inactive,inactive,inactive,inactive,inactive,inactive,inactive,–,inactive,inactive,inactive,inactive
NCCc1cnc[nH]1,inactive,inactive,inactive,inactive,inactive,–,inactive,inactive,inactive,inactive,inactive,inactive,inactive,inactive,inactive,inactive,–,inactive,–
CSc1ccc(O)cc1C,inactive,inactive,inactive,inactive,inactive,inactive,inactive,inactive,inactive,inactive,inactive,inactive,inactive,inactive,inactive,inactive,–,inactive,inactive
COc1cc([C@@H]2c3cc4c(cc3[C@@H](O[C@@H]3O[C@@H]5CO[C@@H](C)O[C@H]5[C@H](O)[C@H]3O)[C@H]3COC(=O)[C@H]23)OCO4)cc(OC)c1O,inactive,inactive,inactive,inactive,inactive,inactive,inactive,inactive,1.14 µM (active),–,–,–,–,–,–,–,inactive,inactive,inactive
C[C@@H]1CC[C@H]2C(C)(C)[C@H]3C[C@@]12CC[C@@]3(C)O,inactive,inactive,inactive,inactive,inactive,inactive,inactive,inactive,inactive,inactive,48.9 µM (active),–,inactive,inactive,inactive,inactive,–,inactive,inactive
NC(=O)C1(N2CCCCC2)CCN(CCCN2c3ccccc3CCc3ccc(Cl)cc32)CC1,inactive,inactive,inactive,inactive,inactive,inactive,inactive,–,–,0.103 µM (active),–,inactive,inactive,–,–,–,–,0.376 µM (active),inactive
Cc1ccccc1N=Nc1ccc(N=Nc2c(O)ccc3ccccc23)c(C)c1,inactive,inactive,inactive,inactive,inactive,inactive,inactive,inactive,inactive,inactive,inactive,inactive,inactive,inactive,inactive,inactive,inactive,–,inactive
c1cc(C(c2ccc(OCC3CO3)cc2)c2ccc(OCC3CO3)cc2)ccc1OCC1CO1 (configuration not stated),inactive,inactive,inactive,inactive,inactive,inactive,–,inactive,–,inactive,inactive,inactive,inactive,–,–,–,–,inactive,inactive
CCC(Cl)CCC(Cl)C(Cl)CC(Cl)C(Cl)C(Cl)CCl (configuration not stated),inactive,inactive,inactive,inactive,inactive,inactive,–,–,inactive,inactive,–,inactive,inactive,inactive,inactive,inactive,–,inactive,inactive
Cc1ccc(Cl)c(N)c1Cl,inactive,inactive,inactive,inactive,inactive,18.2 µM (active),inactive,inactive,inactive,inactive,inactive,inactive,inactive,inactive,inactive,inactive,inactive,inactive,inactive
CC(=O)Nc1ccc(S(=O)(=O)Nc2ccc([N+](=O)[O-])cc2)cc1,inactive,inactive,inactive,inactive,inactive,inactive,inactive,inactive,inactive,inactive,inactive,–,inactive,–,inactive,inactive,inactive,inactive,inactive
CCC(=O)/C=C/c1ccc(OC)cc1,inactive,inactive,inactive,inactive,–,inactive,inactive,inactive,inactive,inactive,inactive,inactive,inactive,–,–,–,inactive,inactive,inactive
